We go through 13 compounds from PubChem BioAssay.

Test [1] in a line: inhibitors of TNFa-induced NFkB p65 translocation, primary screen, imaging, HUVEC, MLSMR starter and 10KST1 sets (AID 438;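 active = inhibition above 20% together with a positive visual image hit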;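 note: compound added about 3h40 before a 20 min TNFalpha stimulation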;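 for inhibition: signal is the nuclear over cytoplasmic p65 intensity ratio per well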). As to conditions: HUVEC TNFa-induced p65 nuclear translocation; cell count: measured here: nuclei count (cytotoxicity indicator), at 2.08 µM; inhibition: at 2 µM, stronger effect = higher value, 0% TNFa-plus-vehicle, 100% no-TNFa wells.
The nature of test [2]: inhibitors of mutant huntingtin aggregation, primary screen, imaging, exon1htt(103Q)mCFP cells, high-content imaging (AID 483;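 active = visual image review flags a hit and inhibition of aggregation exceeds 20%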;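 note: compound exposure lasted 3 days before fixation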;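 for nuclei count: percent of the per-plate median nuclei count of sample wells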). As to conditions: exon1htt(103Q)mCFP cell line, aggregate imaging, at 2 µM; inhibition of aggregation: stronger effect = higher value; nuclei count: measured here: cell count, toxicity.
Test [3] can be described thus: inhibitors of E-selectin induction by TNFa, primary screen, imaging, HUVEC, immunofluorescence, MLSMR starter and 10KST1 sets (AID 487;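 active = visually confirmed hit in the image check and inhibition above 20%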;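 for inhibition: signal is fraction of cell area covered by stained E-selectin grains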;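 for nuclei count: 100% = median nuclei count of all wells on the same plate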). As to conditions: HUVEC TNFalpha-induced E-selectin immunofluorescence imaging, at 2 µM; inhibition: stronger effect = higher value; nuclei count: measured here: cell number, toxicity.
Test [4] has as its target Voltage-gated potassium channel subunit beta-2 (Rattus norvegicus) (UniProt P62483). Kind of test: KvBeta enzyme negative modulators, primary screen, biochemical, NADPH fluorescence (AID 622).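 Note: slope of raw intensity against log time taken from 70 to 1610 s.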 As to conditions: recombinant KvBeta, 4-cyanobenzaldehyde reduction, at 10 µM, stronger effect = higher value.
The target is the same in test [5]. Briefly: KvBeta positive modulators, primary screen, biochemical, NADPH fluorescence (AID 623;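 active = NADPH fluorescence slope more negative than the mean of all samples by about 3 SD, 99.7% confidence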;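 note: fluorescence intensity change per second fitted from 20 to 320 s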). As to conditions: Recombinant KvBeta, NADPH fluorescence decrease slope, 10 min; at 10 µM; stronger effect = lower value.
The target of test [6] is Alpha-2C adrenergic receptor (Homo sapiens) (UniProt P18825). Kind of test: modulators of alpha2C/GIRK thallium flux, primary screen, cell-based, HEK293 alpha2C/GIRK1/2 (AID 624;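 active = fluorescence slope after compound addition differing from the mean of all screened samples at 99.7% confidence, in either direction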;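 note: slope of fluorescence ratio to pre-addition baseline per second over 15 to 24 s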). As to conditions: thallium flux BTC fluorescence, at 10 µM, actives lie on both sides.
Test [7] can be described thus: inhibitors of Sendai virus-induced IRF3 signaling, primary screen, TLR/RLR signaling modifier project, cell-based, Sendai virus stimulus, luciferase, 10K MLSCN set (AID 602276;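 active = inhibition at or above 50% at 10 µM; inactive = inhibition below 50%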;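 note: firefly luciferase from ISG56 promoter only with Renilla not read in this screen; 0% = Sendai virus plus DMSO and 100% = medium plus DMSO without virus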). As to conditions: HEK293 RL24 IRF3 luciferase reporter, at 10 µM, stronger effect = higher value.
Test [8] can be described thus: inhibitors of poly I:C-induced TLR3 signaling, primary screen, cell-based, poly I:C stimulus, luciferase, 10K MLSCN set (AID 602277;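 active = inhibition of the reporter signal at or above 50%; inactive = inhibition below 50%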). As to conditions: HEK293-TLR3 RL24 IRF3 luciferase reporter, at 10 µM, stronger effect = higher value.

The source made the active and inactive calls.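 Rule for the calls, unless noted: active = fluorescence slope higher than the sample average by over 3 SD (cut at about -0.22 in these data, passing the limit was not always enough); inactive = the rest.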

Chain of Voltage-gated potassium channel subunit beta-2 (Rattus norvegicus) (P62483 whole entry, looked up): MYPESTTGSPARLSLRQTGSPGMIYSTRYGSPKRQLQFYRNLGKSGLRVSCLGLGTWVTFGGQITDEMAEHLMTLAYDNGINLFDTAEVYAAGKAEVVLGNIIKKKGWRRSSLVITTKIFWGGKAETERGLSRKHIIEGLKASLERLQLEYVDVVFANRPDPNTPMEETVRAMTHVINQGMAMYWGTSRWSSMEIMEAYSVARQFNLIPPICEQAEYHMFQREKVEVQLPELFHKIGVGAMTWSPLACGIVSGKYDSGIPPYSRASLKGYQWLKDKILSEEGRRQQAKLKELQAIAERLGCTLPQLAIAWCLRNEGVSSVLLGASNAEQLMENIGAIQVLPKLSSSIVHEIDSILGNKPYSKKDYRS
Chain of Alpha-2C adrenergic receptor (Homo sapiens) (P18825 whole entry, looked up): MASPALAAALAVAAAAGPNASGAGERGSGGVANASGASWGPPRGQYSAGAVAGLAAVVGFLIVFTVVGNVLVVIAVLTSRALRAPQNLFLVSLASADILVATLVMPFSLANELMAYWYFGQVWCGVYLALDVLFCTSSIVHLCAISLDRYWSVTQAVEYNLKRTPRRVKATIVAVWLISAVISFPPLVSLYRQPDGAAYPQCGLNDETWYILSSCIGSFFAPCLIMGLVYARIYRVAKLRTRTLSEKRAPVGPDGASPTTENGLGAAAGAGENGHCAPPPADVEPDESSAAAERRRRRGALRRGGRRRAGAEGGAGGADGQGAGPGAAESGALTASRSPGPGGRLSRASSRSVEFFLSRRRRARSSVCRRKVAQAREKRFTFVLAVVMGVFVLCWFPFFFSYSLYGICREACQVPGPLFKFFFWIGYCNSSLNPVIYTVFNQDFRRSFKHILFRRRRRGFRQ

Consider `Cc1cc(NC(=O)c2cc3ccccc3o2)cc(C)c1OCC(=O)N1CCOCC1`, for which the cell count in test [1] was 388. The inhibition in test [1] is 7.3% (inactive); in test [3], -11.8% (inactive); in test [7], -1.27% (inactive); in test [8], -52% (inactive). In addition, in test [2], the inhibition of aggregation is -7% (inactive). For the same compound, the values for the nuclei count in test [2] and in test [3] were 121% and 115%, respectively. Also, the fluorescence slope in test [4] was -0.526 (inactive). In test [5], the NADPH fluorescence slope is -4.4e-05 (inactive). Besides, the slope in test [6] was 0.00621 (inactive).

With `Cc1ccc2cc(CN(Cc3ccc(F)cc3)Cc3nnnn3C3CCCC3)c(=O)[nH]c2c1`, the cell count in test [1] was determined as 702. Besides, the inhibition is -10.8% (inactive) in test [1], -40.7% (inactive) in test [3], 10.6% (inactive) in test [7] and 13.8% (inactive) in test [8]. Besides, the inhibition of aggregation in test [2] is -13.3% (inactive). Also, the nuclei count in test [2] is 103%; in test [3], 98.8%. For the same compound, in test [4], the fluorescence slope was -0.311 (inactive). In addition, the NADPH fluorescence slope in test [5] was -4.1e-05 (inactive). For the same compound, the slope in test [6] is 0.00514 (inactive).

As to `Cn1c(=O)c2c(nc3sccn32)n(C)c1=O`, the cell count in test [1] was 463. Also, the inhibition is 12.5% (inactive) in test [1], 29.8% (inactive) in test [3], 9.58% (inactive) in test [7] and 23.1% (inactive) in test [8]. In addition, the inhibition of aggregation in test [2] was 5.1% (inactive). The nuclei count in test [2] was found to be 100%; in test [3] it was 108%. Besides, the fluorescence slope in test [4] is -0.455 (inactive). Moreover, the NADPH fluorescence slope in test [5] is 7.5e-05 (inactive). The slope in test [6] was 0.00599 (inactive).

With `CCOc1ccc(-c2nc(N)ncc2-c2ccccc2)c(O)c1`, the cell count in test [1] turned out to be 399. In addition, the inhibition was 2% (inactive) in test [1], -32.6% (inactive) in test [3], -1.82% (inactive) in test [7] and -1.28% (inactive) in test [8]. In test [2], the inhibition of aggregation was -4.3% (inactive). For the same compound, the nuclei count is 114% in test [2] and 67.7% in test [3]. Moreover, in test [4], the fluorescence slope was -0.581 (inactive). The NADPH fluorescence slope in test [5] is -3.6e-05 (inactive). For the same compound, the slope in test [6] was 0.00545 (inactive).

Take `CCN(c1cccc(C(F)(F)F)c1)S(=O)(=O)c1ccc2c(c1)CCN2C(=O)C1CC1`: the cell count in test [1] is 495. Besides, the inhibition in test [1] was 2.7% (inactive); in test [3] it was -51.5% (inactive); in test [7] it was -11.8% (inactive); in test [8], -25.9% (inactive). Moreover, the inhibition of aggregation in test [2] is 3.1% (inactive). The nuclei count in test [2] is 97.3%; in test [3], 104%. In addition, the fluorescence slope in test [4] is -0.405 (inactive). Moreover, the NADPH fluorescence slope in test [5] is -4.7e-05 (inactive). Also, in test [6], the slope is 0.00287 (inactive).

With `Cc1ccc2[nH]c(=O)c(CN(Cc3ccc4c(c3)OCO4)Cc3nnnn3Cc3ccco3)cc2c1`, the cell count in test [1] came out at 638. In addition, the inhibition in test [1] is 2.2% (inactive); in test [3], -74.1% (inactive); in test [7] it was 9.33% (inactive); in test [8], 12.2% (inactive). Besides, in test [2], the inhibition of aggregation is -15.3% (inactive). For the same compound, the nuclei count in test [2] came to 94.1%; in test [3], 122%. The fluorescence slope in test [4] was -0.622 (inactive). Moreover, the NADPH fluorescence slope in test [5] is -7e-06 (inactive). The slope in test [6] is 0.00625 (inactive).

Regarding `COc1ccc(CN(Cc2cc3cc4c(cc3[nH]c2=O)OCO4)C(=O)NC2CCCCC2)cc1`, the cell count in test [1] worked out at 337. Further, the inhibition in test [1] is 7.6% (inactive); in test [3] it was -75.9% (inactive); in test [7] it was 5.31% (inactive); in test [8] it was -1.61% (inactive). Also, the inhibition of aggregation in test [2] was 38.7% (inactive). For the same compound, the nuclei count in test [2] turned out to be 73.1%; in test [3], 99.3%. In addition, the fluorescence slope in test [4] is -0.368 (inactive). Besides, the NADPH fluorescence slope in test [5] is -5.1e-05 (inactive). In test [6], the slope was 0.0053 (inactive).

For the compound `COc1ccccc1NC(=O)C1=C(C)Nc2nnnn2C1c1ccccc1OC` (stereo not drawn), the cell count in test [1] worked out at 453. In addition, the inhibition in test [1] is -0.5% (inactive); in test [3], 8.8% (inactive); in test [7] it was 10.5% (inactive); in test [8], 33.5% (inactive). The inhibition of aggregation in test [2] was -7.9% (inactive). Further, the nuclei count worked out at 90.1% in test [2] and 82.2% in test [3]. Further, in test [4], the fluorescence slope is -0.415 (inactive). The NADPH fluorescence slope in test [5] was 7.3e-06 (inactive). In addition, the slope in test [6] is 0.00379 (inactive).

Consider `O=C(CN1CCCC1)Nc1ccc(NC(=O)Nc2ccccc2)cc1`, for which the cell count in test [1] came out at 433. In addition, the inhibition in test [1] was -5.7% (inactive); in test [3], -132% (inactive); in test [7], -33.7% (inactive); in test [8], -54.6% (inactive). Moreover, the inhibition of aggregation in test [2] is 8.5% (inactive). Also, the nuclei count in test [2] is 96.4%; in test [3], 215%. In test [4], the fluorescence slope was -0.433 (inactive). In addition, in test [5], the NADPH fluorescence slope was 7.1e-05 (inactive). Moreover, the slope in test [6] was 0.00831 (inactive).

As for `CCOC(=O)N1CCN(C(=O)c2ccc3c(=O)n(Cc4ccc(OC)cc4)c(=S)[nH]c3c2)CC1`, in test [1], the cell count is 475. The inhibition in test [1] is -17% (inactive); in test [3] it was 2.4% (inactive); in test [7] it was 11.9% (inactive); in test [8] it was 10% (inactive). Besides, the inhibition of aggregation in test [2] was 45.2% (active). The nuclei count in test [2] was found to be 59.2%; in test [3], 88.2%. Moreover, the fluorescence slope in test [4] was -0.496 (inactive). The NADPH fluorescence slope in test [5] is -2.2e-05 (inactive). In addition, the slope in test [6] was 0.00659 (inactive).

In the case of `COC(=O)COc1cccc(NC(=O)COc2ccccc2)c1`, the cell count in test [1] was found to be 349. Also, the inhibition in test [1] was -2.7% (inactive); in test [3] it was -94.8% (inactive); in test [7], 1.13% (inactive); in test [8], 20.7% (inactive). In addition, the inhibition of aggregation in test [2] was -0.4% (inactive). Further, the nuclei count in test [2] came to 115%; in test [3], 104%. For the same compound, the fluorescence slope in test [4] was -0.336 (inactive). Besides, the NADPH fluorescence slope in test [5] was 3.4e-07 (inactive). In addition, the slope in test [6] is 0.00642 (inactive).

Consider `O=C1CC(c2cccc(Cl)c2)Cc2nc(N3CCN(c4ccccc4)CC3)ncc21` (stereo not drawn), for which the cell count in test [1] came to 715. Besides, the inhibition is -1.6% (inactive) in test [1], -57.1% (inactive) in test [3], -7.91% (inactive) in test [7] and -2.99% (inactive) in test [8]. Also, in test [2], the inhibition of aggregation is -8.3% (inactive). Besides, the nuclei count in test [2] came to 111%; in test [3], 140%. Besides, the fluorescence slope in test [4] was -0.442 (inactive). Further, the NADPH fluorescence slope in test [5] is 2.5e-05 (inactive). In test [6], the slope was 0.00428 (inactive).

Take `Cc1nc(SCCC(=O)O)c2ccccc2n1`: the cell count in test [1] worked out at 310. Further, the inhibition in test [1] was -2.5% (inactive); in test [3], 40.9% (inactive); in test [7], 11.6% (inactive); in test [8] it was 18.5% (inactive). In test [2], the inhibition of aggregation is 9.6% (inactive). Also, the nuclei count in test [2] worked out at 112%; in test [3], 105%. Besides, in test [4], the fluorescence slope was -0.261 (inactive). The NADPH fluorescence slope in test [5] is -2.6e-06 (inactive). For the same compound, the slope in test [6] is 0.00515 (inactive).
